# This is a sample that favours compounds with a hit; in the whole collection about 6.5% have one here.
# VACV Venus inh = qHTS for Stage-Specific Inhibitors of Vaccinia Orthopoxvirus: Venus Reporter Primary qHTS; Vaccinia virus Venus reporter expression, fluorescence; Potency, µM (titrated, usually from 36.5 µM), for inactives: at the top dose activity change, negative = inhibition, actives largely listed as inhibitors; actives 0.46% (n = 330,000); AID 720580, 2013; calls by dose curve; tested in A549 cells; also: potency is read from the fitted curve at half-maximal effect; nearly all actives have a fitted effect of over 30% in size
# HCMV inh = qHTS Assay for inhibitors of the human cytomegalovirus (HCMV); AID 1259415, 2018; activity change, negative = inhibition, % at 57.5 µM; actives 4.5% (n = 410,000); HFF cells, HCMV-luciferase reporter, 72 h; active compounds read low; in the data active = activity change below about -60%; inconclusive = no clear call, values can overlap the other calls; inactive = above about -39%
#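 Two compound doses tested in HFFs infected with HCMV-luciferase, MOI 1 PFU/cell, 72 h at 37C. Lysate luminescence read with OneGlo; data normalized against buffer-only and 10uM Salinomycin inhibitor controls.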
# LASV entry inh = qHTS for Inhibitors of binding or entry into cells for Lassa Virus | Lassa virus pseudotype entry inhibition, cell reporter | Potency, µM (titrated, usually from 37.9 µM), inactives show top-dose activity change, negative = inhibition, usual class: inhibitors | actives 1.2% (n = 300,000) | AID 540256, 2011; calls by dose curve; tested in HEK293 cells; also: potency is read from the fitted curve at half-maximal effect; nearly all actives have a fitted effect of over 50% in size
# Marburg entry inh = qHTS for inhibitors of binding or entry into cells for Marburg Virus. Marburg virus pseudotyped entry inhibition, cell reporter. Potency, µM (doses to about 37.8 µM), for inactives: at the top dose activity change, negative = inhibition, hits mostly inhibitors. actives 1.8% (n = 300,000); calls by dose curve; tested in HEK293 cells; also: potency is read from the fitted curve at half-maximal effect
# VACV mCherry inh = qHTS for Stage-Specific Inhibitors of Vaccinia Orthopoxvirus: mCherry Reporter Primary qHTS | actives 0.63% (n = 310,000) | Vaccinia virus mCherry reporter infection, fluorescence | Potency, µM (top dose mostly 36.5 µM), without a hit: at the highest dose activity change, negative = inhibition, usual class: inhibitors | AID 720579, 2013; calls by dose curve; tested in A549 cells; also: potency is read from the fitted curve at half-maximal effect; nearly all actives have a fitted effect of over 35% in size
# FMDV inh = High Throughput Screening for Foot and Mouth Disease Virus Antivirals; actives 1.2% (n = 410,000); FMDV antiviral cell-based qHTS; Potency, µM (doses to about 57.9 µM), for inactives: at the top dose activity change, negative = inhibition, most hits filed as inhibitors; calls by dose curve; tested in HEK293T cells; also: read-out not given here; potency is read from the fitted curve at half-maximal effect; nearly all actives have a fitted effect of over 45% in size
# Numbers without * were called inactive; i = inactive; ? = inconclusive; . = no result given; + = active, no number; ! = not active in a repeat; [ ] = another dose, or the depositor's remark. % is scaled to controls: 0 for no effect and ±100 for the full control effect.
SMILES,VACV Venus inh,HCMV inh,LASV entry inh,Marburg entry inh,VACV mCherry inh,FMDV inh
Nc1c(C(=O)Nc2cccc(F)c2)nnn1-c1ccc2c(c1)OCCO2,-12.9%,134.7,3.98µM*,?,-17.1%,-18.3%
Cc1ccc2c(c1)[C@H]1[C@H](CO2)[C@H](c2ccccc2)[C@]2(C)C(=O)Nc3ccccc3C(=O)N12,-26.6%,-76.4*,.,.,?,0.0%
Cc1ccccc1CN1c2ccccc2-c2nc(SCC(=O)Nc3cc(F)ccc3F)ncc2S1(=O)=O,15.0%,-9.7,-28.1%[46.1 µM],.,-4.3%,0.0%
COc1ccc2[nH]c3nc(SCc4nnc(-c5ccccc5)o4)nnc3c2c1,.,-94.3*,?,-25.1%,.,-13.3%
N/C(=N\OC(=O)/C=C/c1ccccc1Cl)c1cccnc1,2.6%[7.34 µM],73.7,-14.4%,?,-7.6%[7.34 µM],55.4%
Cc1nc2c(C)c(C)c(C)c(C)c2nc1C,-0.7%,?,1.9%,0.0%[14.2 µM],i,7.1%
Cc1cc(NC(=O)CCC(=O)N(Cc2ccco2)C(C(=O)NC2CCCC2)c2ccc(F)cc2)no1 (stereo not drawn),-10.0%,-63.2*,3.0%,?,5.2%,-10.8%
CCCc1nc(Cl)c(C#N)c2c1CCCC2,-8.6%,-37.7,-1.1%,1.4%[46.1 µM],-7.8%,-7.6%
O=C1C=C(NNC(=O)c2ccccc2Br)CCC1,-9.7%,-62.3*,?,?,i,3.0%
COC(=O)c1ccc2c(=O)n(CCCCCC(=O)N3CCN(c4cccc(C)c4C)CC3)c(=O)[nH]c2c1,-14.4%,-36.3,0.9%[46.1 µM],.,i,-21.2%
CC1CCCN(CCCNC(=O)c2ccc3c(c2)N(Cc2cccc(Cl)c2)C(=O)c2ccccc2S3=O)C1 (stereo not drawn),?,-81.3*,.,.,-13.5%,-1.4%
CCOc1ccc(-n2c(SCC(=O)Nc3ccc(CC)cc3)nc3n[nH]c(C)c3c2=N)cc1,?,-22.8,?,?,-29.9%,-11.9%
COc1ccc(O[C@H]2C=C[C@@H](c3ccccc3)O[C@@H]2CO/N=C2/[C@H]3CCn4c(=O)n(-c5ccccc5)c(=O)n4[C@H]3[C@H](O)[C@@H]3O[C@H]23)cc1,.,.,.,4.6%[14.2 µM],.,.
CN(C(=O)c1ccco1)c1nc(CC(=O)Nc2ccccc2)cs1,-12.3%,-16.1,24.9%,17.8µM*,.,4.1%
Cn1nc(C(F)(F)F)c(/C=N/OC(=O)c2ccccc2)c1Cl,.,19.7,-1.4%,12.2%,.,-1.7%
COc1ccc(CNC(=O)CCS(=O)(=O)c2ccc3c(c2)oc(=O)n3C)cc1,-11.8%,-17.3,-14.2%[46.1 µM],9.2%[46.1 µM],-14.8%,-9.9%
CC(C)(C)c1nc(NC(=O)Nc2ccccc2)sc1Br,.,-97.3*,.,.,.,?
Cc1cc(N)n2nc(C(F)(F)F)nc2n1,-8.5%,-91.6*,6.1%[46.1 µM],7.3%[46.1 µM],-11.3%,-0.9%
Cc1ccc(NC(=O)c2cc(-c3ccccc3)nn2-c2ccccc2)cc1,-18.4%,-29.6,?,?,-6.5%,-6.6%
CCCCOc1ccc(C)cc1CN(CCO)CCO,-7.8%,-11.6,-13.0%,-22.1%,i,.
Cc1ccc(-n2nc(C)c(C(=O)NCCCN3CCN(c4ccc(F)cc4)CC3)c2-n2cccc2)cc1,-26.6%,-70.1*,?,.,?,-21.7%
C[C@@H]1CN([C@H](C)CO)C(=O)c2cc(NC(=O)Nc3ccc(C(F)(F)F)cc3)ccc2O[C@H]1CN(C)S(=O)(=O)c1cccs1,?,-19.4,.,.,-11.5%,-21.4%
CC(C)c1ccc(-c2nc3ccccc3s2)cc1,-10.5%,-95.2*,?,?,i,-0.3%
Cc1ccc(-n2c(SCC(=O)NCc3ccc(F)cc3)nc3c([nH]c4ccccc43)c2=O)cc1,-17.5%,?,-23.2%[46.1 µM],.,-9.9%,-20.4%
CC1Cc2cc(S(=O)(=O)NCc3ccc(N(C)C)cc3)ccc2N1C(=O)C1CCC1 (stereo not drawn),-9.1%,-22.0,?,.,-20.6%,?
SMILES,VACV Venus inh,HCMV inh,LASV entry inh,Marburg entry inh,VACV mCherry inh,FMDV inh
CCCNC(=O)c1nnc2n1CCN(C(=O)c1ccc3sccc3c1)C2,.,-7.6,.,.,.,.
Cc1[nH]c2ccccc2c1/C=N/NC(=O)C1CC1(c1ccccc1)c1ccccc1 (stereo not drawn),11.2µM*,-20.8,?,?,?,39.8µM*
O=C(c1ccnc(-n2cnnn2)c1)N1CCOc2ccc(C(O)CCc3ccccc3)cc2C1 (stereo not drawn),-1.1%,.,.,.,-8.3%,14.9%
CN(N)c1ccc2c(C(F)(F)F)cc(C(F)(F)F)nc2n1,-5.5%,?,10.9%,22.9%[46.1 µM],-54.0%,-4.5%
CCC(=NCCc1c(C)[nH]c2ccc(OC(F)(F)F)cc12)C1=C(O)CC(c2ccccc2)CC1=O (stereo not drawn),?,-23.2,?,?,?,?
CCOc1cc(C2c3c(oc4ccccc4c3=O)C(=O)N2Cc2ccc3c(c2)OCO3)ccc1O (stereo not drawn),-28.4%,-8.8,-7.1%[46.1 µM],5.0%[46.1 µM],?,71.7%
O=C1C=CC(=O)C(C2=C3C(=O)N(CCc4ccccc4)CC(=O)N3CCC2)=C1,-0.4%,-99.1*,?,-5.2%,-12.0%,?
CCOC(=O)N1CCN(C(=O)CSCC(=O)Nc2nc(-c3ccc(OC)cc3)cs2)CC1,.,14.1,-18.5%,?,.,?
Oc1ccc(/C=N/Nc2ncc(Br)cn2)c(O)c1,?,124.3,?,?,2.51µM*,10.1%
OC(CN1C2=NCCN2c2ccccc21)c1ccc2c(c1)OCO2 (stereo not drawn),11.2µM*,8.0,?,?,-26.3%[1.46 µM],12.0%
Cc1c(C(=O)O)oc2c1ccc1ccccc12,-7.1%,-8.9,-14.1%,0.1%[46.1 µM],i,-4.9%
CCc1nc2cc(C(=O)NC3CCS(=O)(=O)C3)cc(NC(=O)c3ccccc3OC)c2n1C (stereo not drawn),-8.6%,.,.,.,i,-11.1%
CCCCNc1c(-c2ccc(SC3CCCCC3)c(OC)c2)nc2ccc(C)cn12,?,-70.5*!,.,.,-29.9%,28.2µM*!
O=C(Cc1ccccc1F)N1CCC(c2nc3c(nnn3Cc3cccc(Cl)c3)c(=O)[nH]2)CC1,-5.7%,-62.0*,?,-17.2%[46.1 µM],-20.5%,-18.1%
COc1ccccc1NC(=O)CSc1ccc(-c2ccccn2)nn1,?,-100.6*!,?,?,14.1µM*,3.4%
COc1ccccc1N(CC(=O)Nc1ccccc1C)S(C)(=O)=O,-10.8%,-60.9*,1.4%,2.9%,-9.9%,.
CCCSc1oc(-c2cccs2)nc1S(=O)(=O)c1ccc(Cl)cc1,-12.9%,-4.2,-0.8%[46.1 µM],2.5%[46.1 µM],-15.6%,5.4%
Cc1[nH]n(-c2ccccc2)c(=O)c1/C=N/Nc1nncc(-c2ccccc2)n1,?,-99.2*,4.11µM*,4.11µM*,3.98µM*,.
O=C(N/N=C/c1ccncc1)c1ccc(OCc2ccccc2)cc1,.,-61.6*,.,.,.,-13.6%
COC(=O)[C@@H]1[C@@H](CO)[C@@H]2Cn3c(ccc(Br)c3=O)[C@@H]2N1CCc1ccccc1,.,-32.9,.,.,.,.
COc1ccc(-c2c(C)nn3c(-c4ccccc4)cc(-c4ccccc4)nc23)cc1,-6.1%,-8.1,17.5%[46.1 µM],1.0%[46.1 µM],-2.6%,-18.4%

# Screens as filed in PubChem BioAssay.
